Records with an inconclusive call do not appear. Activity calls are given as the source filed them. Unless noted, calls come from the whole dose curve; as a rule, active = well fitted curve in the direction sought with a large enough effect; inconclusive = small, poorly fitted or top-dose-only effect, or another doubt; inactive = no such curve, though single readings can be large; an effect the other way counts as inactive or inconclusive.
What was measured:
[1] = G06 Cancer Cell Toxicity qHTS against the NCATS CANVASS Library (AID 1347368)
In short: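 ATP luminescence (CellTiterGlo) readout of cytotoxicity. Canine G06 glioma cells, 500/well, 72 hr incubation at 37C with compounds; bortezomib titration served as control.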

[2] = MCF7 Cancer Cell Toxicity qHTS against the NCATS CANVASS Library (AID 1347369)
In short: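 Luminescent ATP signal (CellTiterGlo) served as the cytotoxicity read-out after MCF7 breast cancer cells had been incubated 72 hr at 37C with natural products in an 11-point titration.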

[3] = qHTS for ATAD5 Antagonist screened against the NCATS CANVASS Library (AID 1347370)
In short: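 HEK293T-ATAD5 luc reporter, 2000 cells/well; 5hr attach; cpd + 10 uM 5-FUrd; 16hr 37C, 5% CO2. Readouts: CellTiter-Fluor fluorescence (1hr), then Amplite luciferase luminescence (30min RT).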

[4] = target: Nuclear receptor subfamily 1 group I member 3 (Homo sapiens) (UniProt Q14994); experiment: qHTS for Constitutive Androstane Receptor (CAR) Antagonist screened against the NCATS CANVASS Library (AID 1347372)
Chain of Nuclear receptor subfamily 1 group I member 3 (Homo sapiens) (Q14994 whole entry, looked up): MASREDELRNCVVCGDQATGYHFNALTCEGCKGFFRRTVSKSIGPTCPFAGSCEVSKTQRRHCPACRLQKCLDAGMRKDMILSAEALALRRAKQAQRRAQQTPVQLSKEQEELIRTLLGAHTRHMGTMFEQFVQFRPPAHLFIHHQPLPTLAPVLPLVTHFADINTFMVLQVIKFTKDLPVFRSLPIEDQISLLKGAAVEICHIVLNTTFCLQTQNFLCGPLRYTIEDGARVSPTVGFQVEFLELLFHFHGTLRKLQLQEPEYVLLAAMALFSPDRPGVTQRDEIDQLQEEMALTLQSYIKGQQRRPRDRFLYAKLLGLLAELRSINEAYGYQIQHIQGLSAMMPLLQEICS
In short: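 Luminescence readout (ONE-Glo, 30 min RT) of CYP2B6-2.2kb reporter in HepG2-hCAR cells after 24hr, 37C treatment with compound against 50 nM CITCO; CellTiter-Fluor viability read beforehand.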

[5] = target: Nuclear receptor subfamily 1 group I member 3 (Homo sapiens) (UniProt Q14994); experiment: qHTS for Constitutive Androstane Receptor (CAR) Agonist screened against the NCATS CANVASS Library (AID 1347373)
In short: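 Luciferase read-out (ONE-Glo, 30 min RT) of CYP2B6-2.2kb promoter activity in double-stable HepG2-hCAR cells after 24hr compound exposure with 1.5uM PK11195 present; viability measured first by CellTiter-Fluor.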

[6] = qHTS for Hypoxia signaling pathway (HIF-1) antagonists against the NCATS CANVASS Library (AID 1347374)
In short: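 Beta-lactamase reporter under HRE control in ME-180 cells; CoCl2 stimulus (60 uM solution as added), compounds 11-pt qHTS, 17 h 37C. CCF4 dye 2 h RT, 460/530 nm emission. CellTiter-Glo viability in same wells.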

[7] = DH5-alpha competent E. coli microbial cell viability qHTS against the NCATS CANVASS Library (AID 1347377); conditions: outcome: at 46.1 µM (top of the series)
In short: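 Luminescent ATP read-out (BacTiter-Glo, 20 min RT) after overnight 37C culture of DH5-alpha E. coli with compounds; daunomycin control at 0.2 nM–9.2 uM final.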

[8] = qHTS for H2AX Agonists against the NCATS CANVASS Library (AID 1347378)
In short: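 TR-FRET readout (ex 320 nm, em 665/620 nm ratio) of phospho-H2AX (S139) in CHO-K1 lysates. Cells treated 3 hr at 37C with compound titration, 0.76% DMSO; lysis 30 min, antibody detection 24 hr at RT.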

[9] = qHTS for Inflammasome Signaling Inhibitors: IL-1-beta AlphaLISA screen against the NCATS CANVASS Library (AID 1347379)
In short: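 THP-1, 1 hr compound pre-incubation, then LPS 250 ng/mL + ATP 1.25 mM (final); 16 hr total with compound; IL-1B AlphaLISA, ex 680/em 615 nm; 11-point qHTS, up to 57.5 uM final.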

[10] = qHTS for Antimalaria activity screened against the NCATS CANVASS Library (AID 1347380)
In short: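 SYBR Green fluorescence (ex 485, em 535 nm) read after saponin/Triton lysis and 18 h further incubation; Dd2 asexual blood-stage parasites, 72 h compound exposure, 11-pt concentration series, 2.5% hematocrit, 0.3% parasitemia.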

[11] = Inflammasome Signaling qHTS Counterscreen: IL-1-beta AlphaLISA counterscreen against the NCATS CANVASS Library (AID 1347381)
In short: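 Here, no cellular stimulation occurs; compounds in an 11-point series meet 4 pg purified IL-1-beta directly. Bead-based AlphaLISA detection follows (1 h acceptor/antibody, then 30 min donor, dark, room temperature), with excitation at 680 nm.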

[12] = Cytotoxicity qHTS for assessment of Hepg2 cells membrane integrity screened against the NCATS CANVASS Library (AID 1347387)
In short: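 LDH release read by fluorescence (560 nm ex/590 nm em) after CytoTox-ONE addition and 10 min RT; signal tracks lysed cells. HepG2, 2000 cells/well, plated overnight; compound 5 hr, 37C, 5% CO2, final 0.59 nM - 46 uM, 11 points.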

[13] = qHTS for Activators of p53 Stress Response Pathway screened against the NCATS CANVASS Library (AID 1347388)
In short: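 p53RE-bla HCT-116 cells (4000/well) were pre-incubated for 5 h, then treated with compound (11 points) for 16 h at 37C. After 2 h with CCF4, the 460/530 nm ratio gave reporter activation; CellTiter-Glo measured viability.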

[14] = qHTS assay for small molecule disruptors of mitochondrial membrane potential screened against the NCATS CANVASS Library (AID 1347389)
In short: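 Red/green fluorescence ratio read-out: J-aggregates ex 540/em 590 nm, monomers ex 490/em 535 nm. HepG2, 1 hr compound treatment, then 30 min Mito-MPS dye at 37C. 11-pt qHTS concentration series.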

[15] = Secretion counterscreen for inhibitors of the SERCaMP assay screened against the NCATS CANVASS Library (AID 1347390)
In short: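 Luminescence from constitutively secreted GLuc in SH-SY5Y-GLuc STOP cells, read after coelenterazine addition, served as read-out. Compounds tested 0.001 - 77 uM for 20 h at 37C; Brefeldin A as positive control.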

[16] = qHTS for activators of Nrf2/ARE signaling pathway screened against the NCATS CANVASS Library (AID 1347391)
In short: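 HepG2 ARE-bla; cpd 11-pt qHTS, 16 h 37C/5% CO2; CCF4 substrate 2 h RT; read ex 405 / em 460 + 530 nm. Viability by CellTiter-Glo luminescence, 30 min RT.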

[17] = qHTS for activators of dead-cell proteases activity screened against the NCATS CANVASS Library (AID 1347392)
In short: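 HepG2, 2000 cells/well, 18 h attach; cpd 11-pt, 5 h 37C 5% CO2; CytoTox-Glo (AAF-aminoluciferin) 15 min RT; luminescence read.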

[18] = qHTS for inhibitors of ER calcium dysfunction: SERCaMP assay screened against the NCATS CANVASS Library (AID 1347393)
In short: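 SH-SY5Y GLuc-SERCaMP, 1000 cells/well, 4 h attach; cpd 16 h, 37C/5% CO2; thapsigargin (added as 6x 600 nM) 4 h; coelenterazine; luminescence. Reduced reporter release = ER Ca stabilization.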

[19] = Vero-766 cells viability qHTS against the NCATS CANVASS Library: Counterscreen for Zika virus inhibition assay (AID 1347394)
In short: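 CellTiter-Glo luminescence, lower signal indicating cytotoxicity. Vero 766 cells without Zika virus, 1000 cells/well, plated overnight, then treated 72 h at 37C across an 11-point series.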

[20] = qHTS for inhibitors of Wild type Zika virus screened against the NCATS CANVASS Library (AID 1347396)
In short: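 Vero 766 (African green monkey) cells, 1000 per well, attached overnight, then compounds were added in an 11-point series before wild-type Zika virus infection. After 72 h at 37C, cell viability was read as CellTiter Glo luminescence.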

[21] = Viability qHTS for inhibitors of the SERCaMP assay screened against the NCATS CANVASS Library (AID 1347400)
In short: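 CellTiter-Glo luminescence readout after 48 h compound exposure (11-pnt qHTS series) of SH-SY5Y-GLuc SERCaMP MJH297 cells seeded at 1000 cells/well; bortezomib positive control.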

[22] = Redox Reaction Profiling qHTS: Assay Interference Panel against the NCATS CANVASS Library (AID 1347401)
In short: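 Fluorescence read-out (525 nm excitation, 598 nm emission) at time zero and after 15 min in the dark tracked resorufin formation. Mix: 5 uM resazurin, 200 uM DTT, HEPES pH 7.3 buffer with NaCl.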

[23] = qHTS for inhibitors of Rabies Virus screened against the NCATS CANVASS Library (AID 1347402; calls by dose curve)
[24] = Primary qHTS for small molecule stabilizers of the endoplasmic reticulum resident proteome: Secreted ER Calcium Modulated Protein (SERCaMP) assay (AID 1508630)
In short: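 The SH-SY5Y reporter protocol was run at 3 concentrations up to 38.3 uM (primary) or 11 concentrations (follow-up): 16 h compound, 100 nM thapsigargin for 4 h, then extracellular luciferase luminescence.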

Measured: Potency

NCCc1ccccc1
inactive: [1] | [2] | [3] | [4] | [5] | [6] | [7] | [8] | [9] | [10] | [11] | [12] | [13] | [14] | [15] | [16] | [17] | [18] | [19] | [20] | [21] | [22] | [23] | [24]

Source: PubChem BioAssay (NCATS)
